In PubChem BioAssay (Tox21):
“And” between values parts separate entries of the source, which are not always exact repeats. Identical values can stand only once. Records with an inconclusive call do not appear. A structure can be active in one record and inactive in another. The source made the active and inactive calls. Unless noted, calls follow the shape of the dose curve; as a rule, active = well fitted curve in the direction sought with a large enough effect in the repeat runs; inconclusive = weak or mixed curves; inactive = no such curve, though single readings can be large; an effect the other way counts as inactive or inconclusive.

Key:
[1] = qHTS assay to identify aromatase inhibitors - cell viability counter screen (AID 743084);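 also: cells stimulated with testosterone during compound exposure; nearly all actives have a fitted effect of over 55% in size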; also: potency is read from the fitted curve at half-maximal effect
[2] = target: Aryl hydrocarbon receptor (Homo sapiens) (UniProt P35869); assay: qHTS assay to identify small molecule that activate the aryl hydrocarbon receptor (AhR) signaling pathway (AID 743085);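 also: HG2L7.5c1 human HepG2 liver cells with stably integrated DRE-driven firefly reporter; series mostly up to about 70 µM; nearly all actives have a fitted effect of over 15% in size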
Sequence of Aryl hydrocarbon receptor (Homo sapiens) (P35869 whole entry, looked up): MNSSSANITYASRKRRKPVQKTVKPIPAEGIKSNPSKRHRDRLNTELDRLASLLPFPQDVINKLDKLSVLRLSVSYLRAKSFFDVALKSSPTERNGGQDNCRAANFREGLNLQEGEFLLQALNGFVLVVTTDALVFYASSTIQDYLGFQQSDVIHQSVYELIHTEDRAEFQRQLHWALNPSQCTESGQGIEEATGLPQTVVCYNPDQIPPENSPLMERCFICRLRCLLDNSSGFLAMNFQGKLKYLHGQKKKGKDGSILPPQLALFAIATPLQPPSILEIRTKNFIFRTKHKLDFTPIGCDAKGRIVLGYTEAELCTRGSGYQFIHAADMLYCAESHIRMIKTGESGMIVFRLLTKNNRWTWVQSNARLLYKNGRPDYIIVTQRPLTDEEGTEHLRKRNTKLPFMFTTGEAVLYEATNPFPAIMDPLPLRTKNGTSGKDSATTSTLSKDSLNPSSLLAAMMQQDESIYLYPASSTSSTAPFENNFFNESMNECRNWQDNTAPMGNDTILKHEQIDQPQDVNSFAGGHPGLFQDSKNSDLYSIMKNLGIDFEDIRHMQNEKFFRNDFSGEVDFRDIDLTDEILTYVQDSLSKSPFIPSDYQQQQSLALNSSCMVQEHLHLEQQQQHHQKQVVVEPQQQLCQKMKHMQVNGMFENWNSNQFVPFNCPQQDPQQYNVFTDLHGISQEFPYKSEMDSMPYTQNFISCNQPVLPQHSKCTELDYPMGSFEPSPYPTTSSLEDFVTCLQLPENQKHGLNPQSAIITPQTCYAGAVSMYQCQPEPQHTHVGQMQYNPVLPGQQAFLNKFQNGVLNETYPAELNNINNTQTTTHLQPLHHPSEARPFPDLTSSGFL
Procedure, shortened: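 HepG2 cells stably carrying a 20-DRE firefly luciferase reporter (HG2L7.5c1) treated with compound for 24 hr at 37C. Luciferase read by ONE-Glo luminescence, with CellTiter-Fluor viability read first.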

[3] = qHTS assay to identify small molecule that activate the aryl hydrocarbon receptor (AhR) signaling pathway - cell viability counter screen (AID 743086);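 also: HepG2 liver cells carrying the AhR DRE luciferase reporter; series mostly up to about 70 µM; nearly all actives have a fitted effect of over 45% in size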
Procedure, shortened: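 HepG2-AhR-luc (HG2L7.5c1) cells, 4000/well, were preincubated 5 h at 37C, exposed to compound in qHTS format for 24 hr at 37C, then given CellTiter-Fluor for 30 min; viability was read as fluorescence in the reporter wells.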

[4] = target: Peroxisome proliferator-activated receptor gamma (Homo sapiens) (UniProt P37231); assay: qHTS assay to identify small molecule agonists of the peroxisome proliferator-activated receptor gamma (PPARg) signaling pathway (AID 743094; active = well fitted activation curve with a large enough effect in the signal ratio in the repeat runs, not every such curve was filed as active; the % refers to the signal ratio)
Sequence of Peroxisome proliferator-activated receptor gamma (Homo sapiens) (P37231 whole entry, looked up): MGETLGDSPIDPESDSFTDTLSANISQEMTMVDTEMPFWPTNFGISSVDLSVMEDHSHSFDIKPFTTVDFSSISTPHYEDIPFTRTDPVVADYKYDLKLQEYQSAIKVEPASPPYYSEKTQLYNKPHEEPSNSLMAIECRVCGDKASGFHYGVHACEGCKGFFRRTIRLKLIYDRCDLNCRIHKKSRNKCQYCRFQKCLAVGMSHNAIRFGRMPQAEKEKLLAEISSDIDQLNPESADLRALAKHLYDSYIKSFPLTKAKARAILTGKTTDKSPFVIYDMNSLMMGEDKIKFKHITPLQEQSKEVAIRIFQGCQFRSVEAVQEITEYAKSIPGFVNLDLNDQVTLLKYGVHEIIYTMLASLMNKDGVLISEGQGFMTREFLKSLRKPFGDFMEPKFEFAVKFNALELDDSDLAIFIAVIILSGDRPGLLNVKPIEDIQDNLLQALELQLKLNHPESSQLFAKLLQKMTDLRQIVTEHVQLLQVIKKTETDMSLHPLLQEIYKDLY
Procedure, shortened: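 Following 5 h plating at 37C, PPARg-bla HEK293H cells receive compound or DMSO for 17 h; fluorescence intensity is recorded after LiveBLAzer B/G loading for 1 h at room temperature.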

[5] = target: Peroxisome proliferator-activated receptor gamma (Homo sapiens) (UniProt P37231); assay: qHTS assay to identify small molecule antagonists of the peroxisome proliferator-activated receptor gamma (PPARg) signaling pathway (AID 743191; calls by dose curve; also: series mostly up to about 63 µM; nearly all actives have a fitted effect of over 30% in size)
Procedure, shortened: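 GeneBLAzer PPARg UAS-bla HEK293H cells carrying a UAS-driven beta-lactamase reporter were plated at 3000 cells/well, preincubated 5 h at 37C, then given compound for 17 h at 37C; LiveBLAzer B/G FRET substrate was read after 1 h at room temperature.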

[6] = qHTS assay to identify small molecule antagonists of the peroxisome proliferator-activated receptor gamma (PPARg) signaling pathway - cell viability counter screen (AID 743194); also: nearly all actives have a fitted effect of over 55% in size
Procedure, shortened: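 PPARg-UAS-bla HEK293H cells were plated, rested 5 h at 37 C, then treated with compounds plus rosiglitazone (50 nM final) for 17 h at 37 C; viability was then read by CellTiter-Glo luminescence after 30 min at room temperature.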

[7] = qHTS assay for small molecule agonists of the antioxidant response element (ARE) signaling pathway (AID 743202; active = well fitted activation curve with a large enough effect in the signal ratio in the repeat runs, not every such curve was filed as active; the % refers to the signal ratio; also: potency is read from the fitted curve at half-maximal effect)
Procedure, shortened: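 Compounds delivered in DMSO to ARE-bla HepG2 cells (2,000 cells/well, pre-incubated 5 h) and left 16 h at 37 C. LiveBLAzer B/G FRET substrate then added for 2 h at RT before fluorescence reading.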

[8] = qHTS assay for small molecule agonists of the antioxidant response element (ARE) signaling pathway - cell viability counter screen (AID 743203; calls by dose curve; also: nearly all actives have a fitted effect of over 55% in size; also: potency is read from the fitted curve at half-maximal effect)
Procedure, shortened: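 Compounds in DMSO were pinned onto ARE-bla HepG2 cells plated 5 hrs earlier at 2,000 cells/well. Sixteen hours later at 37C/5% CO2, CellTiter-Glo was added and luminescence measured after 30 min at room temperature.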

[9] = qHTS assay for small molecule activators of the heat shock response signaling pathway - cell viability counter screen (AID 743209); also: nearly all actives have a fitted effect of over 50% in size
Procedure, shortened: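 Counter screen for cytotoxicity in HeLa HSE-bla reporter cells. Treatment was 5 h at 37 C; viability was detected by luminescent ATP assay (CellTiter-Glo) in the same wells as the beta-lactamase read.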

[10] = qHTS assay for small molecule activators of the heat shock response signaling pathway (AID 743210; active = well fitted activation curve with a large enough effect in the signal ratio in the repeat runs, with a control signal flat, not every such curve was filed as active; the % refers to the signal ratio;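 also: HeLa cells with beta-lactamase reporter driven by heat shock elements; series mostly up to about 63 µM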)
Procedure, shortened: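 Reporter gene assay: HeLa cells stably bearing an HSE-bla construct, compound treatment 5 h at 37 C, LiveBLAzer substrate 2.5 h at RT, fluorescence intensity.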

Measured: Potency

CC(C)OP(=O)(CP(=O)(OC(C)C)OC(C)C)OC(C)C
inactive: all assays above

CCCCC(C=O)CC (stereo not drawn)
not listed: [10]
inactive: all other assays above

CC(=O)c1ccc(O)cc1
inactive: all assays above

CC(=O)OCCOC(C)=O
inactive: all assays above

C=Cc1ccc(C)cc1
inactive: all assays above

CCOCCOCCOCCO
inactive: all assays above

O=c1[nH]cnc2[nH]ncc12
not listed: [10]
inactive: all other assays above

CC(CCO)CC(C)(C)C (stereo not drawn)
inactive: all assays above

O=C(O)c1ccc(C(=O)O)c(C(=O)O)c1
inactive: all assays above

O=C(OCC1CCC2OC2C1)C1CCC2OC2C1 (stereo not drawn)
not listed: [10]
inactive: all other assays above

NCCN1CCNCC1
inactive: all assays above

CC(C)c1cccc(C(C)C)c1
not listed: [10]
inactive: all other assays above

CC(CCl)OP(=O)(OC(C)CCl)OC(C)CCl (stereo not drawn)
inactive: all assays above

Cc1ccc(S(=O)(=O)N=C=O)cc1
inactive: all assays above

CN1C(=O)CC[C@H]1c1cccnc1
not listed: [10]
inactive: all other assays above

CCNc1ccccc1
not listed: [10]
inactive: all other assays above

CCOCC(=O)O
inactive: all assays above

C=CC[N+](C)(C)CC=C
not listed: [10]
inactive: all other assays above

N#Cc1ccccc1
not listed: [10]
inactive: all other assays above

CC(=O)Oc1ccc(C)cc1
not listed: [10]
inactive: all other assays above

CC(C)CC(C)O (stereo not drawn)
inactive and 30.6 µM (active): [7]
not listed: [10]
inactive: all other assays above

NCCNCCN
inactive: all assays above

OC1C(O)C(O)C(O)C(O)C1O (stereo not drawn)
inactive: all assays above

O=C(O)c1ccc(S(=O)(=O)N(Cl)Cl)cc1
27.5 µM (active) and inactive: [7]
not listed: [10]
inactive: all other assays above

CC(C)(C)c1cc(Cc2cc(C(C)(C)C)c(O)c(C(C)(C)C)c2)cc(C(C)(C)C)c1O
inactive: all assays above

CC(=O)CCC=C(C)C
inactive: all assays above

CCCCCCCO
inactive: all assays above

CSc1ccc(Cl)cc1
not listed: [10]
inactive: all other assays above

CC(C)OC(=O)COc1ccc(Cl)cc1Cl
not listed: [10]
inactive: all other assays above

COC(=O)c1cccnc1
not listed: [10]
inactive: all other assays above

CC(=O)OCc1ccccc1
inactive: all assays above

O=C1c2ccccc2CCc2ccccc21
not listed: [10]
inactive: all other assays above

CCOC(=O)n1ccn(C)c1=S
inactive: all assays above

C=CC(C)CCCC(C)(C)O (stereo not drawn)
not listed: [10]
inactive: all other assays above

C=C(C)C(=O)OCC(C)C
inactive: all assays above

c1ccc2c(c1)Cc1ccccc1-2
inactive: all assays above

CC1(C)NC(=O)NC1=O
not listed: [10]
inactive: all other assays above

CNC(=S)N(C)C
not listed: [4] | [10]
inactive: all other assays above

Cc1ccc2ncccc2c1
not listed: [4]
inactive: all other assays above

O=C(O)CCCCCCCCC(=O)O
not listed: [4] | [10]
inactive: all other assays above

C=C(C)CNCC
not listed: [4]
inactive: all other assays above

CCCOC(=O)c1ccccc1
not listed: [5] | [10]
inactive: all other assays above

Cc1ccc(C(C)C)c(O)c1
inactive and 61.1 µM (active): [1]
61.1 µM (active) and inactive: [8]
not listed: [4] | [10]
inactive: all other assays above

COc1ccc(OC)cc1
inactive: all assays above

CCCCCCCCCCCC(=O)OC
inactive: all assays above

CC1(C)S[C@@H]2[C@H](NC(=O)COc3ccccc3)C(=O)N2[C@H]1C(=O)O
inactive: all assays above

CCCCCCC=O
not listed: [4]
inactive: all other assays above

CC(C)(C#N)c1cc(Cn2cncn2)cc(C(C)(C)C#N)c1
not listed: [4]
inactive: all other assays above

Brc1ccc(Br)c(Br)c1
not listed: [4]
inactive: all other assays above

O=C1CCCC1
not listed: [4]
inactive: all other assays above

C=CCCCCCCCCC(=O)O
not listed: [5]
inactive: all other assays above
